Compound activity from PubChem.
Compounds with a hit are over-represented: about 3% of the library has one in this group of screens.
Measles CPE: compounds protecting cells from measles virus cytopathic effect, primary screen, measles RdRp inhibitor project, single point, MLSMR library, absorbance; Measles virus-infected cells, CPE protection; protection (pct of control), % at 4 µM; 140,000 compounds, 1.5% hits; AID 841, 2007; in the data active = protection mostly above about 24%, no sharp cut-off; inactive = mostly below about 26%
Insulin prom inh: inhibitors of insulin promoter-driven GFP, primary screen, imaging, TRM-6 cells (human fetal islet line), eGFP reporter, cell count; inhibition, % at 2 µM; 130,000 compounds, 0.9% hits; reporter expression induced with tamoxifen;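 active = inhibition above the mean plus 3 SD, with well images judged a real hit on visual review, cut at about 60% in these data, passing the limit was not always enough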
sdo1 growth: growth rescue of sdo1-depleted yeast, primary screen, S. cerevisiae, bone marrow failure model. S. cerevisiae sdo1-depleted JHY4D growth rescue, OD600 30 h; active compounds read high; pdr5 snq2 efflux-pump mutant strain. z-score at 10 µM. 140,000 compounds, 0.21% hits. AID 817, 2007;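 active = z-score above 3 at both the 24 hr and the 30 hr optical density reads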;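 also: z-score against mean and SD of all compound wells on the same plate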
ROMK mod: ROMK potassium channel modulators, primary screen, cell-based, thallium flux, MLSMR library. ATP-sensitive inward rectifier potassium channel 1 (Homo sapiens), P48048. Tet-inducible ROMK, thallium flux fluorescence; actives lie on both sides. B-score at 10 µM. 130,000 compounds, 2% hits;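 active = signal ratio slope over the read window, or its plate-corrected B-score, at least 3 SD from the plate mean, either direction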;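 also: B-score of the F/F0 ratio slope over 7 to 12 s after thallium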
Target sequence (P48048 whole entry, looked up): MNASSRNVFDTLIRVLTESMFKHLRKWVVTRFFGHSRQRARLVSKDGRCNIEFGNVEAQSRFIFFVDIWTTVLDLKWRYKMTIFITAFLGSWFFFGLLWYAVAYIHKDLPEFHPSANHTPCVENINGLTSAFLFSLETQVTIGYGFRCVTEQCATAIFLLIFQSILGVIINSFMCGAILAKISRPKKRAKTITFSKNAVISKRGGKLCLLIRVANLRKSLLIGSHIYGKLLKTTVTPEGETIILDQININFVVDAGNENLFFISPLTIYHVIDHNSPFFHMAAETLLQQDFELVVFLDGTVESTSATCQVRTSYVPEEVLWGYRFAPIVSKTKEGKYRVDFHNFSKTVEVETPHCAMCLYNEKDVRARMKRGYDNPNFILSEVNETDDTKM
* hit, by the source's call; nt = not tested or not shown.

SMILES	Measles CPE	Insulin prom inh	sdo1 growth	ROMK mod
CCOC(=O)N1CCC(n2c(SCC(=O)NCc3ccccc3)nc3ccccc3c2=O)CC1	14	nt	-0.34	0.21
CCNC(=O)c1ccccc1-c1nc(-c2ccccc2Cl)no1	35*	38	-0.35	nt
CCOC(=O)c1sc2nc(-c3cccnc3)ccc2c1N	nt	71*	nt	-0.013
S=C(NCc1ccco1)N1CCN(c2ccccc2Cl)CC1	nt	nt	nt	-0.057
COc1ccc2cc(C#N)c(NC(C)C)nc2c1	3	86*	0.16	nt
CCN1C(=O)/C(=C\C(=O)c2cccs2)c2cc(Br)ccc21	nt	-94	nt	-2.2
COc1ccc(N2CCN(C(=O)CN(Cc3ccccc3)S(C)(=O)=O)CC2)cc1	10	-26	0.12	-0.27
CCCNC(=O)c1ccccc1NC(=O)c1ccccc1SC	nt	nt	nt	0.062
COc1ccc2c(c1)-c1nc(/N=C/c3ccc(O)cc3)sc1CC2	4	77*	1.7	-0.85
FC(F)Sc1nc(-c2ccccc2)c(-c2ccccc2)n1C(F)F	34*	15	-0.82	-0.59
CC(NC1CCCC1)c1ccccc1 (configuration not stated)	nt	nt	nt	0.48
COC(=O)Nc1ccc(S(=O)(=O)Nc2ccc(O)cc2)cc1	9	79*	1.4	nt
O=C(NCc1ccc2[nH]c3c(c2c1)CCCC3)c1ccc(S(=O)(=O)N2CCCC2)cc1	4	22	0.78	-0.12
CC(C)Cc1cc(C(=O)O)n[nH]1	19*	28	0.27	nt
NC(=O)CC(NC(=O)OCc1ccccc1)C(=O)O (configuration not stated)	23	nt	-0.23	nt
CCCN(CCC)c1ncnc2c1cnn2-c1ccc(OC)cc1	92*	-4	-0.67	nt
COc1ccccc1CNC(=O)C1CC(c2ccccc2[N+](=O)[O-])=NO1 (configuration not stated)	3	18	0.11	nt
COC(=O)c1cc(Br)c(=O)n(Cc2ccc(C(=O)O)cc2)c1	32*	nt	1.2	0.05
O=C(O)C1CCCN1S(=O)(=O)c1cccs1 (configuration not stated)	19	6	1.2	0.64
Cc1ccc(Cn2nnnc2CN2CCC(NC(=O)C(C)(C)C)CC2)cc1	nt	42	nt	0.24
O=C(O)C12CC3CC(C1)CC(n1cnc(Cl)n1)(C3)C2	4	100*	0.03	nt
CC(=O)NNC(=O)CCn1nnc(-c2ccc(Cl)cc2)n1	nt	nt	nt	0.13
COc1ccc(Oc2ccc(/C=C/C(=O)c3ccc(O)cc3)cc2[N+](=O)[O-])cc1	18	38	-1.3	-0.52
CCC1C/C(=C\c2cccnc2)C(=O)/C(=C/c2cccnc2)C1 (configuration not stated)	1	63	-0.73	-4.3*
COc1ccc(Br)cc1C(=O)N/N=C/c1ccc2c(c1)n(C)c(=O)n2C	37*	-53	1.6	0.62
SMILES	Measles CPE	Insulin prom inh	sdo1 growth	ROMK mod
CCOc1ccccc1N(C(=O)Cn1nnnc1-c1ccc(C)o1)C(CC)C(=O)NC(C)(C)C (configuration not stated)	39*	12	-0.02	-2.7
CCOC(=O)c1cnc(-c2ccccc2)nc1N	14	95*	-0.03	-0.11
O=C(NCC(c1cccs1)N1CCOCC1)c1ccccc1NS(=O)(=O)c1ccc(Cl)c([N+](=O)[O-])c1 (configuration not stated)	6	nt	-0.03	nt
Cc1noc(C)c1CSc1nnc(C)c(=O)[nH]1	5	78*	1.6	nt
CC1CCC(C(C)C)C(OC(=O)COC(=O)c2cccn2C)C1 (configuration not stated)	25	36	-0.54	nt
CC(NS(=O)(=O)c1ccc(Br)cc1)C(c1cccs1)N1CCN(C)CC1 (configuration not stated)	27*	-57	1.2	nt
CC(C)C(=O)c1cn(CC(=O)NCc2ccco2)c2ccccc12	6	-25	0.68	0.29
CSc1ncc(Cl)c(C(=O)Nc2nnc(SC/C=C/c3ccccc3)s2)n1	51*	21	-0.27	-1.2
Cc1oc(-c2ccccc2F)nc1CN1CCC(C(=O)NCc2ccco2)CC1	7	nt	0.81	-0.82
Cc1ccc(S(=O)(=O)NCCc2nnc3ccc(SCC(=O)Nc4nc5ccccc5s4)nn23)cc1	30*	-88	0.76	-1.3
Cc1ccc(-n2cc(CNCCCn3ccnc3C)c(-c3ccc(F)cc3)n2)cc1	nt	nt	nt	-0.31
O=C(c1ccc(Cl)cc1)N1CCCCC(Sc2nnc(-c3ccc4c(c3)OCO4)o2)C1=O (configuration not stated)	39*	34	-0.48	nt
O=C(CN1CCC(c2nc3ccccc3s2)CC1)N1CCCCC1	nt	nt	nt	-1.5
O=C(N1CCOCC1)N1CCN(c2ccccc2)CC1	4	-51	1.1	nt
CC12CCC(C(=O)NCc3ccc4c(c3)OCO4)(C(=O)C1=O)C2(C)C (configuration not stated)	10	21	-0.01	0.023
O=C1C[C@@H](c2ccc(O)cc2)Oc2cc(O)cc(O)c21	31*	0	-0.09	0.36
Cc1ccc(-n2sc3ccccc3c2=O)cc1S(=O)(=O)N1CCCCC1	19	75*	0.22	0.25
CC(NS(C)(=O)=O)C(c1cccs1)N1CCN(Cc2ccccc2)CC1 (configuration not stated)	31*	0	1.2	nt
CCOC(=O)C1Cc2c([nH]c3ccccc23)CN1 (configuration not stated)	42*	-14	1.4	-1.3
NC(=O)[C@@H]1CCCCNc2c(I)cc([N+](=O)[O-])cc2C(=O)N[C@@H](CCC(=O)O)C(=O)N[C@@H](CO)C(=O)N1	4	60*	0.63	-0.18
COC(=O)N/N=C/c1c(C)c(C(=O)c2ccc(F)cc2)n2ccccc12	24	-27	-1.6	nt
COc1ccc(NS(=O)(=O)c2cccc(C(=O)N/N=C/c3ccc(O)cc3)c2)cc1	nt	47	nt	-0.18
O=C(/C=C/c1ccoc1)c1ccccc1O	3	-35	-0.69	-1.2
COC(=O)c1cc(NC(=O)CC2SCCNC2=O)cc(C(=O)OC)c1 (configuration not stated)	48*	-12	1.8	nt
CCOC(=O)c1c(C2CC2)csc1NC(C)=O	36*	-50	-0.79	nt
SMILES	Measles CPE	Insulin prom inh	sdo1 growth	ROMK mod
[O-][N+]1=C(c2cccs2)CN(O)C1	34*	17	0.94	nt
CC(=O)c1nc(N2C(=O)CC(Cc3cccc(C)c3)C2=O)sc1C (configuration not stated)	43*	32	0.29	nt
O=C(COc1ccc(Br)cc1)N1CCN(c2ccccc2)CC1	35*	-57	-0.41	nt
O=C(Nc1cccnc1)C1CCC(CNS(=O)(=O)c2cccc3nsnc23)CC1 (configuration not stated)	nt	nt	nt	0.54
CC(C)(C)NC(=O)/C(=C\C=C\c1ccccc1)NC(=O)c1ccc([N+](=O)[O-])cc1	7	14	-0.06	0.17
c1ccc(-c2cc(-c3nc4ccccc4[nH]3)c3ccccc3n2)cc1	4	22	-2.3	0.76
Cc1c(C#N)c2ncn(Cc3ccccn3)c(=O)c2n1-c1ccccc1	24	-31	1.9	nt
COc1cccc(NC(=S)/C(=C(\[O-])c2ccc(C)c([N+](=O)[O-])c2)[n+]2ccccc2)c1	27	77*	-0.47	nt
N#Cc1c(NCCO)nc(NCc2ccccc2)c2c1CCN(Cc1ccccc1)C2	7	nt	-0.78	nt
O=C(Cn1nnc(-c2ccccc2F)n1)Nc1ccc(S(=O)(=O)NC2CCCC2)cc1	35*	-15	1.8	nt
CCOC(=O)CC(=O)N/N=C/c1c(N)n(C)c(=O)n(C)c1=O	nt	-25	nt	1.4
